DAX1 inh-1: NR0B1 (DAX1) inhibition; P51843; HEK293 Gal4-DAX1 luciferase reporter, luminescence; inhibition, % at 6.75 µM; 0.99% of 340,000 active; AID 504766;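 active = inhibition above the mean over all tested compounds plus 3 SD, cut at about 4.2% in these data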;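 note: 0% = DAX1-transfected cells with DMSO and 100% = empty-vector control cells with DMSO; inhibition shows as a rise in luminescence from relieved DAX1 repression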
Target sequence (P51843 207-470 limits assumed): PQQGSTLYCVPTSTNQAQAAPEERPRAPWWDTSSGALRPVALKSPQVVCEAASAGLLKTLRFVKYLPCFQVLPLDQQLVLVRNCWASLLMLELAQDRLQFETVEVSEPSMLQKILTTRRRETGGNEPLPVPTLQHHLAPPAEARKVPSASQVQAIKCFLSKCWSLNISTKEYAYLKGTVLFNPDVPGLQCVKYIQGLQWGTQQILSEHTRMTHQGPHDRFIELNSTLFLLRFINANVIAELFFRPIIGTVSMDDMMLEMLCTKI
DAX1 inh-2: DAX1 (NR0B1) inhibition, primary screen | HEK293T StAR-luciferase reporter, SF-1/DAX-1 repression relief | inhibition, % at 6.8 µM | 1.1% of 370,000 active | AID 652010;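 active = inhibition above the mean over all tested compounds plus 3 SD, cut at about 3.6% in these data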;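 note: 0% = DAX-1 cells with DMSO and 100% = cells lacking DAX-1 with DMSO; higher inhibition means more luminescence from relief of DAX-1 repression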
hgDAF12 agonist: activates the H. glycines DAF-12 receptor ligand-binding domain; HEK293 GAL4-hgDAF12 UAS-luciferase reporter, agonist luminescence; normalized to butyrate control; activation, % at 6.8 µM; 1.8% of 370,000 active;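 active = activation above a cutoff set at the mean of all screened compounds plus 3 SD, cut at about 10% in these data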;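 note: 0% = DMSO wells and 100% = sodium butyrate wells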
hcDAF12 agonist: H. contortus DAF-12 activation, primary screen | HEK293 hcDAF-12 lit1-tk-luc reporter, luminescence; 0% DMSO, 100% Δ7-dafachronic acid | activation, % at 6.8 µM | 1.4% of 370,000 active | AID 652067;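 active = activation above the mean of all tested compounds plus 3 SD, cut at about 5.5% in these data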;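 note: 100% = response to 3 µM Δ7-dafachronic acid high control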
ssDAF-12 act: activates DAF-12 receptor from parasite S. stercoralis; HEK293 ssDAF-12/GRIP1 lit1-tk-luc reporter, luminescence; % of 3 µM dafachronic acid response; activation, % at 6.8 µM; 1% of 370,000 active;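 active = activation above the mean over all tested compounds plus 3 SD, cut at about 0.9% in these data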;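 note: 0% = DMSO-only wells and 100% = 3 µM delta7-dafachronic acid wells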
* = called active by the depositor; nt = no result shown. Shown are actives, neighbours in structure and some others; about 4.1% of the full set was active somewhere.

SMILES	DAX1 inh-1	DAX1 inh-2	hgDAF12 agonist	hcDAF12 agonist	ssDAF-12 act
COc1cc(NCCCn2cnc3c(OC)ncnc32)cc(OC)c1OC	0	-1	0	-1	-1
O=C(Cn1nc(-c2ccccc2)ccc1=O)NCCc1ccc(F)cc1	nt	-1	0	0	-1
CC1CN(C(=S)Nc2cccc(Cl)c2Cl)CC(C)O1 (centres undefined)	1	1	1	1	-1
C/C(=N\Nc1ccccn1)c1cccs1	3	3.9*	10	3	0
COC(=O)[C@]12C[C@H](CC(=O)NCc3cccc4ccccc34)C(=O)N(CCc3ccc(OC)c(OC)c3)C1=C[C@H](COCc1ccccc1)O[C@@H]2C	nt	-1	-1	-1	-2
O=Cc1ccc(OCc2ccc3ccccc3c2)cc1	0	1	12*	3	0
C[C@H](CO)N1C[C@H](C)[C@@H](CN(C)S(C)(=O)=O)OCc2cn(nn2)CCCC1=O	nt	0	0	0	0
O=C(C[C@@H]1C[C@@H]2c3cc(NC(=O)c4ccc5c(c4)OCO5)ccc3O[C@@H]2[C@@H](CO)O1)NCc1cccnc1	nt	-1	-3	-2	-1
O=C(c1ccccc1)c1cccc[n+]1[O-]	6.2*	0	0	-1	-1
CCCCOC(=O)c1ccc(NC(=S)N2CCN(c3ncc4c(=O)c(C(=O)O)cn(CC)c4n3)CC2)cc1	4.3*	0	-3	-2	-1
Cc1ccccc1Oc1ccc2c(c1)[C@@H]1C[C@H]3[C@@H](C(=O)N1CC2)[C@H](C)ON3C	-2	-4	-3	0	-1
CC(Oc1ccccc1)C(=O)N=C1SC2CS(=O)(=O)CC2N1Cc1ccccc1 (centres undefined)	1	-1	-1	1	-1
O=C(CSc1ccc(-c2ccccc2)nn1)c1cccs1	0	1	12*	1	-1
S=C(Nc1ccccc1Cl)N1CCC(c2ccccc2)C1 (centres undefined)	4.6*	2	11*	2	-1
COc1ccccc1Cc1c(C(C)(C)C)nc2c(C)cc(Br)cn12	nt	-2	2	0	-1
N/C(=N\OC(=O)Cc1ccc(-c2ccccc2)cc1)c1ccccn1	0	-1	-1	-1	-1
OC(COc1ccc2ccccc2c1)CN1CCN(c2ccc(F)cc2)CC1 (centres undefined)	6.9*	0	0	0	0
Cc1ccnc(NC(=O)CNC(=O)Cc2cccc3ccccc23)c1	3	3	9	2	1.3*
O=C(NCc1ccccc1)c1cc(-c2ccco2)on1	0	0	2	1	-1
c1ccc(-c2nnc(NC3=NCCC3)o2)cc1	-1	4.1*	10	5	0
CCc1ccc(OC(=O)Nc2ccccc2)cc1	3	2	11*	6.2*	1
CCCCc1c(-c2ccccc2OC)ncn1Cc1ccc([N+](=O)[O-])cc1	nt	-1	0	-2	-1
COc1ccc(/C=C2\SC(=O)N(CCC(=O)N3CCCCC3)C2=O)cc1OC	5.8*	0	-1	-1	-1
COc1cccc(C2c3[nH]c4ccccc4c3CCN2Cc2cnc(C)s2)c1OC (centres undefined)	0	0	0	3	1.1*
O=C1C(=O)N(c2cccc(Cl)c2)C(c2ccccc2[N+](=O)[O-])/C1=C(\O)c1ccccc1 (centres undefined)	-1	nt	nt	nt	nt
SMILES	DAX1 inh-1	DAX1 inh-2	hgDAF12 agonist	hcDAF12 agonist	ssDAF-12 act
O=C(CSc1nccc(=O)[nH]1)Nc1ccc2c(c1)OCCO2	4.8*	1	11*	2	0
CCCSc1nsc(NC(=O)c2cccnc2OCC)n1	5.8*	0	5	1	0
O=C(NNC(=S)Nc1ccc(Br)cc1)c1ccccc1Br	0	0	6	2	0
Cc1cc(C(=O)NNS(=O)(=O)c2cccc(Cl)c2)nn1C(C)(C)C	4.2*	0	-1	-1	-1
CC(=O)Nc1ccc(C(=O)Nc2ccc3c(c2)OCO3)cc1	2	1	6	0	-1
COc1ccc(NC(=O)C(c2ccnc3ccccc23)n2c(=O)c(-c3ccccc3)nc3ccccc32)cc1 (centres undefined)	nt	-1	-1	5.6*	0
O=C1CCC(=O)N(O)CCCCCNC(=O)CCC(=O)N(O)CCCCNC(=O)CCC(=O)N(O)CCCCCN1	5.3*	0	3	-1	0
O=C(CNC(=O)c1cccc(F)c1)NC1CC1	0	0	1	0	-1
CCOC(=O)CN1C(=O)[C@]2(OCCC=C[C@H]2C)c2cc(OC)ccc21	nt	0	-2	0	0
COc1ccccc1CN(C)C[C@@H]1OCc2cnnn2CCCC(=O)N([C@H](C)CO)C[C@H]1C	4.2*	1	-1	1	0
CCc1nc2c(OCc3ccc(F)c(F)c3)cccn2c1N(C)C(=O)C1CC1	nt	-2	-1	-3	-1
C[C@H](CO)N1C[C@H](C)[C@@H](CN(C)C(=O)Nc2ccc3c(c2)OCO3)Oc2ccc(NC(=O)Cc3ccccc3)cc2C1=O	1	0	0	1	-1
COCCCNC(=O)C[C@H]1C[C@@]2(C(=O)OC)C(=C[C@H](C(C)C)O[C@@H]2C2CC2)N(Cc2ccc3c(c2)OCO3)C1=O	nt	-1	-2	-1	-1
O=C(NCc1ccccn1)Nc1ccc(Br)cc1Cl	2	5.2*	6	1	-1
COc1cc(NC(=O)c2ccccn2)cc(OC)c1OC	1	0	0	-1	-1
CC(=O)Nc1ccc(N=Cc2c(O)c3ccccc3oc2=O)cc1	0	0	-1	0	-1
CN1C(=O)OC2(C)CCc3ccccc3C12C (centres undefined)	-1	0	4	0	-1
COc1ccc(-c2cc(C(=O)N/N=C/C(C)=C\c3ccco3)[nH]n2)cc1	nt	0	0	3	0
COc1ccc(-c2cc(CS(=O)(=O)c3ccccc3)on2)cc1	4.5*	3	13*	1	-1
CC1=CC(c2ccc(Cl)cc2)n2ncnc2N1 (centres undefined)	0	0	2	-1	-2
CC(=O)N1CSCC1C(=O)NNS(=O)(=O)c1cccc(C(F)(F)F)c1 (centres undefined)	6.3*	0	1	-1	-1
CC(O)CNc1nc2sc3c(c2c(=O)n1CCc1ccccc1)CCCCC3 (centres undefined)	6.5*	-1	2	0	-1
Cc1ccc(C(=O)Nc2ccc(Cl)cc2C(F)(F)F)c(Cl)c1	1	0	13*	0	-1
COc1ccc(-c2cc(=Nc3ccc(C(=O)O)cc3)c3cc(C)ccc3o2)cc1	1	4.1*	13*	5.7*	1
Cc1nc(C(=O)NCC(=O)c2ccccc2)c(C(F)(F)F)o1	2	0	1	0	-1
Cc1ccc2c(C(=O)CN3CCCCC3CCO)c(C)[nH]c2c1 (centres undefined)	1	0	0	-1	0
CCc1cc2c(=O)c(-c3nc4ccccc4[nH]3)coc2c(CN2CCCCC2)c1O	-1	0	-2	-1	-1
CCc1cc(-c2cnnn2Cc2ccccc2)ccc1-c1cn(CC(C)C)nn1	-3	-2	-4	-2	-2
CCOC(=O)N1CCC(NC(=O)CN2C(=O)CSc3ncccc32)CC1	5.0*	0	-2	5	-1
O=C(N/N=C/c1cccnc1)c1ccccc1OCc1cccc(Br)c1	-1	-1	0	0	-2
